Autofluor counter = compound fluorescence in toxin protease inhibitor counterscreen | fluorescence intensity (test concentration not listed) | compound autofluorescence counterscreen, microsphere flow cytometry; active compounds read high | 360,000 compounds, 3.1% hits; in the data active = fluorescence intensity above about 16000; inconclusive = no clear call, values can overlap the other calls
BoNT A protease = blocks Botulinum neurotoxin A light chain protease; multiplex microsphere protease substrate cleavage, flow cytometry; inhibition, % at 10 µM; 360,000 compounds, 0.17% hits
BoNT F protease = blocks Botulinum neurotoxin F light chain protease; Multiplex microsphere protease cleavage assay, flow cytometry; inhibition, % at 10 µM; 360,000 compounds, 0.22% hits; in the data active = inhibition above about 35%, passing the limit was not always enough; inconclusive = no clear call, values can overlap the other calls
Anthrax LF prot = inhibitors of Bacillus anthracis lethal factor protease; P15917; multiplex microsphere protease cleavage assay, LF; inhibition, % at 10 µM; 360,000 compounds, 0.12% hits
MazF activator = activators of E. coli MazEF toxin-antitoxin RNase. activation, % at 20 µM. FAM/BHQ RNA-DNA oligo cleavage fluorescence, 5 h. P0AE70. 350,000 compounds, 0.32% hits; in the data active = activation above about 50%
Numbers stand for hits. In the library only some 3.7% were active in any assay of this set; here they are far more common. Rule as the data show it, unless noted: active = inhibition above about 30%; inconclusive = no clear call, values can overlap the other calls; inactive = below that.

Screening O=C1c2cccnc2C(O)N1Cc1ccc(F)cc1 (configuration not stated) returned Autofluor counter 23014, BoNT A protease inactive, BoNT F protease inactive, Anthrax LF prot inactive and MazF activator inactive.
Screening COCc1cc(C)nc(SCC(=O)Nc2ccc3c(c2)n(C)c(=O)n3C)c1C#N returned Autofluor counter inactive, BoNT A protease inactive, BoNT F protease inactive, Anthrax LF prot inactive and MazF activator inactive.
For CCCCN(C(=O)Nc1ccc(Cl)cc1)C1CCN(C(C)=O)CC1 the results were Autofluor counter 17864, BoNT A protease inactive, BoNT F protease inactive, Anthrax LF prot inactive and MazF activator inactive.
COc1ccc(-c2nc(CSCC(=O)NC3CC3)c(C)o2)cc1OC was read as Autofluor counter inactive, BoNT A protease inactive, BoNT F protease inactive, Anthrax LF prot inactive and MazF activator inactive.
For O=C(c1cccc(S(=O)(=O)N2CCCC2)c1)N1CCN(c2ccccc2)CC1 the results were Autofluor counter 21121, BoNT A protease inactive, BoNT F protease inactive, Anthrax LF prot inactive and MazF activator inactive.
Cc1ccc(N=Nc2[nH]c3ccccc3c2O)cc1 was read as Autofluor counter inactive, BoNT A protease inactive, BoNT F protease inactive, Anthrax LF prot inactive and MazF activator 564.
For CC(=O)NC(c1ccc(F)c(F)c1)c1nc(-c2ccc(C)c(C)c2)cs1 (configuration not stated) the results were Autofluor counter inactive, BoNT A protease inactive, BoNT F protease inactive and Anthrax LF prot inactive.
For CCOC(=O)[C@]12CCCC=C1N(Cc1ccc3c(c1)OCO3)C(=O)[C@H](CC(=O)N1CCN(C(=O)C3CC3)CC1)C2 the results were Autofluor counter inactive, BoNT A protease inactive, BoNT F protease inactive and Anthrax LF prot inactive.
Screening CCC(C)(C)C1CCC(=NNS(=O)(=O)c2ccc(C)c([N+](=O)[O-])c2)CC1 (configuration not stated) returned Autofluor counter inactive, BoNT A protease inactive, BoNT F protease inactive, Anthrax LF prot inactive and MazF activator 125.
CCOc1ccc(NC(=O)N2CCC(c3ccc(C)cc3)C2)cc1 (configuration not stated) was read as Autofluor counter 22970, BoNT A protease inactive, BoNT F protease inactive, Anthrax LF prot inactive and MazF activator inactive.
Cc1ccc(NC(=O)C2C(C(=O)O)C3C=CC2C32CC2)cc1 (configuration not stated) was read as Autofluor counter 19275, BoNT A protease inactive, BoNT F protease inactive, Anthrax LF prot inactive and MazF activator inactive.
For CCN(CC)S(=O)(=O)c1cc(NC(=O)c2cc([N+](=O)[O-])ccc2N2CCOCC2)ccc1C the results were Autofluor counter inactive, BoNT A protease inactive, BoNT F protease inactive, Anthrax LF prot inactive and MazF activator inactive.
Screening Cc1oc(-c2cccc(Cl)c2)nc1CN1CCC(C(=O)N2CCN(c3ccccn3)CC2)CC1 returned Autofluor counter inactive, BoNT A protease inactive, BoNT F protease inactive, Anthrax LF prot inactive and MazF activator inactive.
`COc1ccc(F)cc1S(=O)(=O)NC1CCCC1` gave Autofluor counter 20620, BoNT A protease inactive, BoNT F protease inactive, Anthrax LF prot inactive and MazF activator inactive.
CC1CCCCC1NC(=O)COc1ncnc2sccc12 (configuration not stated) was read as Autofluor counter inactive, BoNT A protease inactive, BoNT F protease inactive, Anthrax LF prot inactive and MazF activator inactive.
For O=C(Cc1cccs1)N[C@@H]1c2ccccc2CC[C@H]1OCc1ccccc1 the results were Autofluor counter inactive, BoNT A protease inactive, BoNT F protease inactive, Anthrax LF prot inactive and MazF activator inactive.
